# How the values were obtained:
# Assay in all cases: DAPPL (digital affinity profiling via proximity ligation, sequencing); 10 mM Tris-HCl pH 7.5, 50 mM NaCl, 1 mM DTT, 4% glycerol, room temperature, 30 min; GST-TFs on glutathione beads, 16-mer random dsDNA library, 0.1% formaldehyde crosslink after washing; high values mean tight binding
# Settings in all cases: protein: recombinant; tags: N-terminal GST; dsDNA, one strand shown
# ELK1 = target: T1, ELK1 (Homo sapiens, UniProt P19419 1-428)
# T1 sequence: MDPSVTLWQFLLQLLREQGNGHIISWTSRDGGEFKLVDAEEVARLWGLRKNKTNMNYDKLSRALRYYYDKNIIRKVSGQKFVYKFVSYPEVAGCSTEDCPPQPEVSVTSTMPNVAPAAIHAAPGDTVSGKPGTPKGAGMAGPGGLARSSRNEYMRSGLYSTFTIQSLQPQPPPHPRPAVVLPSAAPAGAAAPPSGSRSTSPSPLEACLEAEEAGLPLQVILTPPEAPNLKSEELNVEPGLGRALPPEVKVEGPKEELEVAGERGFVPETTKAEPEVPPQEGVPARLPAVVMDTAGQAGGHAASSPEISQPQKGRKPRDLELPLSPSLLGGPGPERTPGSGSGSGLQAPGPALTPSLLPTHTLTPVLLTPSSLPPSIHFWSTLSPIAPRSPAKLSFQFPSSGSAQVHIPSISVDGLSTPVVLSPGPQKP
# In short: (§1)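 Beads coated with glutathione captured GST-fused human transcription factors that had been expressed in yeast, and the factors were then given DNA barcodes and pooled with a tag-only sample. The pools were incubated with 200 nmole of a random double-stranded 16-mer DNA library in Tris/NaCl/DTT/glycerol buffer for 30 min at room temperature, washed, crosslinked with 0.1% formaldehyde and proximity-ligated with BsaI/T4 ligase at 37 °C for 1 h. PCR amplification and Illumina NextSeq500 sequencing came last. Binding signal is each hexamer's read frequency for a factor divided by its frequency for the tag-only sample.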
# GABPA = target: T2, GABPA (Homo sapiens, UniProt Q06546 1-454)
# T2 sequence: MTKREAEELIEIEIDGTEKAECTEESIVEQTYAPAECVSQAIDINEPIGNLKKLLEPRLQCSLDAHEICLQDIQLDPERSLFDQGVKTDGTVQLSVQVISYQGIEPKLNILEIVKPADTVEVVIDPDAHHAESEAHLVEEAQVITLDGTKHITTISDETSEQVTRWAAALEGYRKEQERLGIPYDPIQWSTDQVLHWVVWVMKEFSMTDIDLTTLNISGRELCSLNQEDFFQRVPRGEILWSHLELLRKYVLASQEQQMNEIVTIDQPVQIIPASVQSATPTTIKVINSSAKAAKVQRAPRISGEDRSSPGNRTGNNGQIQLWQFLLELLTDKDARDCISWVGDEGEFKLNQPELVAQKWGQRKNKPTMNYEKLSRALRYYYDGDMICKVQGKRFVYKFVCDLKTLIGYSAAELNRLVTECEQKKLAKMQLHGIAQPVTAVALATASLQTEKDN
# In short: as §1
# ERG = target: T3, ERG (Homo sapiens, UniProt P11308 1-479)
# T3 sequence: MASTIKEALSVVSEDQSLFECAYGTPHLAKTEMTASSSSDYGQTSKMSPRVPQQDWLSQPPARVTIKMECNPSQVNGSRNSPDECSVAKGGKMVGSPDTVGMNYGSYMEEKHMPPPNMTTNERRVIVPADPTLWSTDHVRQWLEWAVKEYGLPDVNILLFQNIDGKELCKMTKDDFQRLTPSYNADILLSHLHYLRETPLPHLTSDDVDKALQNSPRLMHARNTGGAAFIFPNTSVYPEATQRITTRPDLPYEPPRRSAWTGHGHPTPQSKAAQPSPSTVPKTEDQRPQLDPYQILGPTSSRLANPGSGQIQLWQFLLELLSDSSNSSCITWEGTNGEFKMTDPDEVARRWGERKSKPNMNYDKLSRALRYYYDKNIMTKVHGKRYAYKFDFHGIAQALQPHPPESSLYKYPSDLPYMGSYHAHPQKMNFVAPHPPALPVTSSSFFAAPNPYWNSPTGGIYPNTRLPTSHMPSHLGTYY
# In short: as §1
# ELF1 = ELF1 (Homo sapiens, UniProt P32519 1-619)
# ELF1, sequence (P32519 whole entry): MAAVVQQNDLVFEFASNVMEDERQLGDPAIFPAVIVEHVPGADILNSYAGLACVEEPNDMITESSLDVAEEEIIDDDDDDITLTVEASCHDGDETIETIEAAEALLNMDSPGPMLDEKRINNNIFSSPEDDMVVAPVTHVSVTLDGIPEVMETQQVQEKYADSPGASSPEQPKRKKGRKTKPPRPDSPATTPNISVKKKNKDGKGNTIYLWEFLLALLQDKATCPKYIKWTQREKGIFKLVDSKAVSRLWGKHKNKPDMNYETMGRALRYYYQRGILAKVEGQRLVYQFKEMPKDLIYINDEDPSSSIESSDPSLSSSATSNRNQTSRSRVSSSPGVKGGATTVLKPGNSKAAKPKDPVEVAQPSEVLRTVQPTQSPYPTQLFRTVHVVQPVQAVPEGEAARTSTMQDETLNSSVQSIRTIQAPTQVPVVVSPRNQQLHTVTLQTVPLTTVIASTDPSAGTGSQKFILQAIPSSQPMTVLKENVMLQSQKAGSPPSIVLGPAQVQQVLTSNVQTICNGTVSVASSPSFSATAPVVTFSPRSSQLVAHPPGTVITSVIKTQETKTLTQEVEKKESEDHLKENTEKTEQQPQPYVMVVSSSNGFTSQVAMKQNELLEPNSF
# In short: as §1
# EHF = target: T4, EHF (Homo sapiens, UniProt Q9NZC4 1-300)
# T4 sequence: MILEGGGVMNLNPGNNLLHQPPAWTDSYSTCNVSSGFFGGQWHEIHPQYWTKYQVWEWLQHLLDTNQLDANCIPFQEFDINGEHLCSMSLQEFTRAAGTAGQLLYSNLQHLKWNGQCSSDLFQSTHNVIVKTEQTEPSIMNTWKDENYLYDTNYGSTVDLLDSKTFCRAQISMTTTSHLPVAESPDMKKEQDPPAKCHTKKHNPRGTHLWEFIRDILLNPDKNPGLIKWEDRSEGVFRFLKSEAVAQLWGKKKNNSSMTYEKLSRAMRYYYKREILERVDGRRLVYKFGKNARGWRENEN
# In short: as §1
# SPIB = SPIB (Homo sapiens, UniProt Q01892 1-262)
# SPIB, sequence (Q01892 whole entry): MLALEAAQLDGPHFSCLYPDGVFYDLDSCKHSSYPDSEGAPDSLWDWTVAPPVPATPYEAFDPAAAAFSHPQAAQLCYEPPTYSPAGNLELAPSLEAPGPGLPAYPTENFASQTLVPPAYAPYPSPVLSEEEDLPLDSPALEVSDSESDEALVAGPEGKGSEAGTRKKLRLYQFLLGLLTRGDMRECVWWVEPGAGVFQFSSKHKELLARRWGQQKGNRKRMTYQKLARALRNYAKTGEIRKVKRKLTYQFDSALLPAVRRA
# In short: as §1
# ELK3 = target: T5, ELK3 (Homo sapiens, UniProt P41970 1-407)
# T5 sequence: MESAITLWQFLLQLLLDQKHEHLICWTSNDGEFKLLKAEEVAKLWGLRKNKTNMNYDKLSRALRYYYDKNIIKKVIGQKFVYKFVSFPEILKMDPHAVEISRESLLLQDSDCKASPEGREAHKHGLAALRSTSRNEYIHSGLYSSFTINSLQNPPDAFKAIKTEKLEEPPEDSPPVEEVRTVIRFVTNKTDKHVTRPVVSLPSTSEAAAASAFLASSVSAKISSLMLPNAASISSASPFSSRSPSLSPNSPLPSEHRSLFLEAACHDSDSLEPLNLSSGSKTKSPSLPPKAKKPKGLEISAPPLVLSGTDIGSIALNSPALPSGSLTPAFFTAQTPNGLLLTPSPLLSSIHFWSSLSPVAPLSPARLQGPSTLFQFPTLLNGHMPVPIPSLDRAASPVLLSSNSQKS
# In short: as §1
# ETV5 = ETV5 (Homo sapiens, UniProt P41161 1-510)
# ETV5, sequence (P41161 whole entry): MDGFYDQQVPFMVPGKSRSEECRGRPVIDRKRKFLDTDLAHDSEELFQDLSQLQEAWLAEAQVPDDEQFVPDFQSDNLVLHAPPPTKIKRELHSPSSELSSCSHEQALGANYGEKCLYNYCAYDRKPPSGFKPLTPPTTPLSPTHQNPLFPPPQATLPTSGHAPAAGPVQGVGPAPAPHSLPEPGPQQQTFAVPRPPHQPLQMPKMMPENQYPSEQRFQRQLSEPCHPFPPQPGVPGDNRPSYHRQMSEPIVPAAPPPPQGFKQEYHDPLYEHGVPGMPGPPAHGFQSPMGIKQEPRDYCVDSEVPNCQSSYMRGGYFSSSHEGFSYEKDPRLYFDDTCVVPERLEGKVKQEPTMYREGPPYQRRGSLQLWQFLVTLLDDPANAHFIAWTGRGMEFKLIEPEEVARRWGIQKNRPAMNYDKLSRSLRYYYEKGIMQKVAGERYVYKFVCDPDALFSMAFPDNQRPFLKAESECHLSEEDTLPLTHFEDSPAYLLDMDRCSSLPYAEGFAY
# In short: as §1
# ELF4 = ELF4 (Homo sapiens, UniProt Q99607 1-663)
# ELF4, sequence (Q99607 whole entry): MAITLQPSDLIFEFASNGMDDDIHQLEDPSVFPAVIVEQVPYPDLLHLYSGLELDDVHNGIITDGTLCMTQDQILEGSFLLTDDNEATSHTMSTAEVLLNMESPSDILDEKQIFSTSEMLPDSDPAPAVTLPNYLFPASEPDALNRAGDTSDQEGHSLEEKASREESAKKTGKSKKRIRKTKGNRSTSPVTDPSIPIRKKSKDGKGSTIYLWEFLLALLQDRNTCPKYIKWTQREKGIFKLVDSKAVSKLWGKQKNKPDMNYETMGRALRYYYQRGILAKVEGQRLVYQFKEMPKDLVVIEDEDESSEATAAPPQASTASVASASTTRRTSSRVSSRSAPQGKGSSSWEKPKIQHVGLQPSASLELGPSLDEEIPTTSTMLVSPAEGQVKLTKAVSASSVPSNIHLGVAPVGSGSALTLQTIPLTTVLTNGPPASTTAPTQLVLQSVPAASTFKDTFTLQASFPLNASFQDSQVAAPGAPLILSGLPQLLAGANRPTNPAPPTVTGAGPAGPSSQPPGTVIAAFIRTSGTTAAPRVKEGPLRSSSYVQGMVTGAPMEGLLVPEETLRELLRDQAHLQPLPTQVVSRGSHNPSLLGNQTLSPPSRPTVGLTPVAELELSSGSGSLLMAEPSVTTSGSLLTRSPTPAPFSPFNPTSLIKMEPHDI
# In short: as §1
# ELF3 = target: T6, ELF3 (Homo sapiens, UniProt P78545 1-371)
# T6 sequence: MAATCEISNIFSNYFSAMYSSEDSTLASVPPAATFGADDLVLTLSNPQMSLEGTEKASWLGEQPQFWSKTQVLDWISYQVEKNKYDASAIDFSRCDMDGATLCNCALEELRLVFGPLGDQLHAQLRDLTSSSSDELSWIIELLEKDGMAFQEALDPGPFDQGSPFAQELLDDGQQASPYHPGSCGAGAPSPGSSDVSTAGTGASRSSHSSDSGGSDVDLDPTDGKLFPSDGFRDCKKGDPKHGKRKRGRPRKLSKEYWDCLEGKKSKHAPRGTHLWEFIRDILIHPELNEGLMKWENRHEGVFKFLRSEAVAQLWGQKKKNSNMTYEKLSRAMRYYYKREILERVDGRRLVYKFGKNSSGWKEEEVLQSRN
# In short: as §1
# ETV1 = ETV1 (Homo sapiens, UniProt P50549 1-477)
# ETV1, sequence (P50549 whole entry): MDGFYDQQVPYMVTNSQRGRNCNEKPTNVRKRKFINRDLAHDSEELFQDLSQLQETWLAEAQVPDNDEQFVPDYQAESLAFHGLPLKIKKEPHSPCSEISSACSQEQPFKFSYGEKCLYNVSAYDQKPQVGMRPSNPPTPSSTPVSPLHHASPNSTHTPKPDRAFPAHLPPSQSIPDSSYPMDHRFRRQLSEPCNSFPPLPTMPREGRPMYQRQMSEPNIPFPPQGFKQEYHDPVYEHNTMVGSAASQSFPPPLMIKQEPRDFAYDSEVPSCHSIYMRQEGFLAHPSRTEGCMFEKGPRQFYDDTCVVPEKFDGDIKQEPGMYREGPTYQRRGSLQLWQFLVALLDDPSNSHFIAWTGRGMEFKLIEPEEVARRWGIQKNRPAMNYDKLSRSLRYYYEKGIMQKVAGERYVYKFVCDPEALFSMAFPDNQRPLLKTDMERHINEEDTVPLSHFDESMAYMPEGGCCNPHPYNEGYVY
# In short: as §1
# ERF = target: T7, ERF (Homo sapiens, UniProt P50548 1-548)
# T7 sequence: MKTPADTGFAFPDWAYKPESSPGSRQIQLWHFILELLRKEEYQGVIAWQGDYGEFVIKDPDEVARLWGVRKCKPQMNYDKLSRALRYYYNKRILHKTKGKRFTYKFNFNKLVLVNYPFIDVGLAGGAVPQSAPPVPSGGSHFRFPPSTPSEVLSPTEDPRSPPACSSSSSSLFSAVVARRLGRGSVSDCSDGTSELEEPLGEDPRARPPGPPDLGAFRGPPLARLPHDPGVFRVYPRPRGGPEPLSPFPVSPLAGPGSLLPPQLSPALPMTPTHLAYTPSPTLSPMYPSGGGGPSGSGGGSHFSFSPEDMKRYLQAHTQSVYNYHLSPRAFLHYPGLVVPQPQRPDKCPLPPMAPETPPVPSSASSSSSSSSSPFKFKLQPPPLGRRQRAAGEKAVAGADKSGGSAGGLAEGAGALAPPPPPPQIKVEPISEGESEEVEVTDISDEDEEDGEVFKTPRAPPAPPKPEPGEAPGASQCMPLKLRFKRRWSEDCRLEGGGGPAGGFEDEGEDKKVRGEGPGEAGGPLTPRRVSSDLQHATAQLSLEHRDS
# In short: as §1
# ETV3L = target: T8, ETV3L (Homo sapiens, UniProt Q6ZN32 1-361)
# T8 sequence: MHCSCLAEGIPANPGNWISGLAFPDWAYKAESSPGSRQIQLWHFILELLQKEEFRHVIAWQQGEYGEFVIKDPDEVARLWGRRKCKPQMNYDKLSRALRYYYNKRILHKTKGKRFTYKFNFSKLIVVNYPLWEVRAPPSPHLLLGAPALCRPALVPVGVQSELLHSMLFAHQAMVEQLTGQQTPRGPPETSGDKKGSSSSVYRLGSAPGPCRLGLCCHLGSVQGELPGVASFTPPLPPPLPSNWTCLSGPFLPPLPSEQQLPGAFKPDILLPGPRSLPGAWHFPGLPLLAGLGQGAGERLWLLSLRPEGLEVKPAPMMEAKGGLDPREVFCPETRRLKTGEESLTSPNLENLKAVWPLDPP
# In short: as §1
# ETS2 = target: T9, ETS2 (Homo sapiens, UniProt P15036 1-469)
# T9 sequence: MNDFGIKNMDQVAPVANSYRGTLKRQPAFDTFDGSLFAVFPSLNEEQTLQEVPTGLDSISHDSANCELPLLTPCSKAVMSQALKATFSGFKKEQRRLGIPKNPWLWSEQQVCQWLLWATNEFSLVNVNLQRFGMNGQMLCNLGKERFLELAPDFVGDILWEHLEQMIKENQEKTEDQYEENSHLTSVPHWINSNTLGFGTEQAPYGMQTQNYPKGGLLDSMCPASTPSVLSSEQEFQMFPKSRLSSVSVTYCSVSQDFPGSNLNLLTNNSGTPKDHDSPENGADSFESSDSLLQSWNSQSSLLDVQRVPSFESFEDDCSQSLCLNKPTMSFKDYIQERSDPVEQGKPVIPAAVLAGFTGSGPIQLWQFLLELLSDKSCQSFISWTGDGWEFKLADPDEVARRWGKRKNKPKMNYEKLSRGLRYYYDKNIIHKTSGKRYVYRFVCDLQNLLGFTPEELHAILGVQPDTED
# In short: as §1
# SPDEF = target: T10, SPDEF (Homo sapiens, UniProt O95238 1-335)
# T10 sequence: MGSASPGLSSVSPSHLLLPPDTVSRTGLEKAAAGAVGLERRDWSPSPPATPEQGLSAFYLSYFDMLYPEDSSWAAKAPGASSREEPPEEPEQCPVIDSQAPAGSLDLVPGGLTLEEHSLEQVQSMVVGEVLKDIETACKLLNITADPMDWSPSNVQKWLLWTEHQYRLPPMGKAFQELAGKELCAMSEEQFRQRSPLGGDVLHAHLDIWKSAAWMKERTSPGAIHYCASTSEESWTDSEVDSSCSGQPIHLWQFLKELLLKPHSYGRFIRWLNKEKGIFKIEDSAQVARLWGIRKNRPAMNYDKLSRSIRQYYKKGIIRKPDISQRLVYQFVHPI
# In short: as §1
# ETV7 = target: T11, ETV7 (Homo sapiens, UniProt Q9Y603 1-341)
# T11 sequence: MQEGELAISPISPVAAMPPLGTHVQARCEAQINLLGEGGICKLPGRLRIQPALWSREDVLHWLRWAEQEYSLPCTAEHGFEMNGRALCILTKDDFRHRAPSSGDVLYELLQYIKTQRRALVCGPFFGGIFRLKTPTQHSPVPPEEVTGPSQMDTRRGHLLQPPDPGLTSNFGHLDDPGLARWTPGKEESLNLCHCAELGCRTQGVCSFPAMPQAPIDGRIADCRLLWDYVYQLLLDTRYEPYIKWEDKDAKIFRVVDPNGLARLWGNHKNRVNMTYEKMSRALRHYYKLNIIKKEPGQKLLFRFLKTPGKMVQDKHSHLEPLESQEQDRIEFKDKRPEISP
# In short: as §1
# ETV3 = target: T12, ETV3 (Homo sapiens, UniProt P41162-2 1-143)
# T12 sequence: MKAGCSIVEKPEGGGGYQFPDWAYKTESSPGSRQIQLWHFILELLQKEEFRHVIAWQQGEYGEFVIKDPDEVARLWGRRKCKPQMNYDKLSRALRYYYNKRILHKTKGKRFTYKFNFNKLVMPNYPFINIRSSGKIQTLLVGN
# In short: as §1
# ETV6 = ETV6 (Homo sapiens, UniProt P41212 1-452)
# ETV6, sequence (P41212 whole entry): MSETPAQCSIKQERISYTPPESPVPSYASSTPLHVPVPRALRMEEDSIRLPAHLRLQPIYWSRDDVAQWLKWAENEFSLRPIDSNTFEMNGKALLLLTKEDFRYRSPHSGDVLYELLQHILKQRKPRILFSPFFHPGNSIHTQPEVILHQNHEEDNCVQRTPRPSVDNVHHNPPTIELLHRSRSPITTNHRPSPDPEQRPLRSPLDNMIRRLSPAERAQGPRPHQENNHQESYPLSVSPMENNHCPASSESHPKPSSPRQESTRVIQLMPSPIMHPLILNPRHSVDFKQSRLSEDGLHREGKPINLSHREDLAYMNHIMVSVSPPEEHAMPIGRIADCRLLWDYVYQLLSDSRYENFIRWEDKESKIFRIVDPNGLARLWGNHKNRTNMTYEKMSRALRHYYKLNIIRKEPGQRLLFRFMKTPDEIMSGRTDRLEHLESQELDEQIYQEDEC
# In short: as §1
Sequence,binding signal (ELK1),binding signal (GABPA),binding signal (ERG),binding signal (ELF1),binding signal (EHF),binding signal (SPIB),binding signal (ELK3),binding signal (ETV5),binding signal (ELF4),binding signal (ELF3),binding signal (ETV1),binding signal (ERF),binding signal (ETV3L),binding signal (ETS2),binding signal (SPDEF),binding signal (ETV7),binding signal (ETV3),binding signal (ETV6)
GACCGG,"1.11 fold enrichment (6-mer frequency, TF over GST control)","1.02 fold enrichment (6-mer frequency, TF over GST control)","1.31 fold enrichment (6-mer frequency, TF over GST control)","1 fold enrichment (6-mer frequency, TF over GST control)","1.06 fold enrichment (6-mer frequency, TF over GST control)","1.07 fold enrichment (6-mer frequency, TF over GST control)","1.23 fold enrichment (6-mer frequency, TF over GST control)","1.12 fold enrichment (6-mer frequency, TF over GST control)","1.03 fold enrichment (6-mer frequency, TF over GST control)","1.14 fold enrichment (6-mer frequency, TF over GST control)","1.21 fold enrichment (6-mer frequency, TF over GST control)","1.06 fold enrichment (6-mer frequency, TF over GST control)","1.08 fold enrichment (6-mer frequency, TF over GST control)","1.07 fold enrichment (6-mer frequency, TF over GST control)","1.19 fold enrichment (6-mer frequency, TF over GST control)","1.06 fold enrichment (6-mer frequency, TF over GST control)","1.09 fold enrichment (6-mer frequency, TF over GST control)","1.03 fold enrichment (6-mer frequency, TF over GST control)"
GTCCGG,,,"1.03 fold enrichment (6-mer frequency, TF over GST control)",,,,,"1.01 fold enrichment (6-mer frequency, TF over GST control)",,,"1 fold enrichment (6-mer frequency, TF over GST control)",,,,"1.18 fold enrichment (6-mer frequency, TF over GST control)",,"1.05 fold enrichment (6-mer frequency, TF over GST control)",

# — article PMC7862700, “An all-to-all approach to the identification of sequence-specific readers for epigenetic DNA modifications on cytosine”
